Screening results: PubChem, National Center for Advancing Translational Sciences (NCATS)
Sampled rows, rich in hits. Any-hit rate of the full collection: about 10%.
PNC assembly inh: High Content Assay for Compounds that inhibit the Assembly of the Perinucleolar Compartment | AID 2417, 2010 | activity change (PNC), negative = inhibition, % at 10 µM | actives 3.1% (n = 140,000) | PC3M PTB-GFP, PNC prevalence imaging, 16 h; active compounds read low;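 active = readout at or below -70, meaning at least 70% loss of cells showing the perinucleolar compartment, a nuclear body marking cancer cells; inconclusive = readout between -30 and a set limit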;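 also: plate controls were DMSO wells for no effect and camptothecin positive control wells for full effect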
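PC3M cells stably expressing PTB-GFP, 750–1000 cells/well, treated 16 h at 37 °C with compound (23 nl of library stock), in duplicate. After paraformaldehyde fixation and Hoechst stain, imaged at 20x; PNC prevalence scored by image analysis.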
HPGD block: qHTS Assay for Inhibitors of HPGD (15-Hydroxyprostaglandin Dehydrogenase); Potency, µM, for inactives: at the top dose activity change, negative = inhibition, actives largely listed as inhibitors; actives 4.3% (n = 150,000); purified HPGD, NADH fluorescence kinetic, PGE2 substrate; 15-hydroxyprostaglandin dehydrogenase [NAD(+)] (Homo sapiens), P15428; also: potency is read from the fitted curve at half-maximal effect
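20 nM HPGD preincubated 15 min at room temperature with compound in 50 mM Tris-HCl pH 8, 0.01% Tween 20. Started with 1 mM NAD+ and 30 uM prostaglandin E2; NADH fluorescence (360/450 nm) read 5 times over 30-s intervals, last minus first.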
Lamin A splicing: qHTS Assay for Modulators of Lamin A Splicing. HeLa LMNA splicing GFP/RFP minigene ratio, 48 h. Potency, µM (top dose mostly 46.1 µM), without a hit: at the top dose ratio change, negative = inhibition, most hits filed as inhibitors. actives 0.01% (n = 200,000). AID 1487, 2009; active = well fitted inhibition curve with a large enough effect in the signal ratio, with a control signal flat, not every such curve was filed as active; inconclusive = small, poorly fitted or top-dose-only effect, or effect the other way, or a change in a side signal; the % refers to the signal ratio; also: potency is read from the fitted curve at half-maximal effect
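S3 HeLa stable clones carrying a lamin A-EGFP splicing minigene plus DsRed2 were seeded at 600 cells/well in Opti-MEM with 2% FBS, pin-dosed and incubated 48 h at 37°C. Acumen cytometry (488 nm) gave the GFP/RFP total-intensity ratio.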
ALOX12 inhib: qHTS Assay for Inhibitors of 12-hLO (12-human lipoxygenase); Polyunsaturated fatty acid lipoxygenase ALOX12 (Homo sapiens), P18054; purified 12-hLO, xylenol orange hydroperoxide absorbance; Potency, µM (highest dose often 57.1 µM), without a hit: at the top dose activity change, negative = inhibition, usual class: inhibitors; actives 0.12% (n = 150,000); AID 1452, 2008; active = well fitted inhibition curve with a large enough effect; inconclusive = small, poorly fitted or top-dose-only effect; also: potency is read from the fitted curve at half-maximal effect; nearly all actives have a fitted effect of over 55% in size
Target sequence (P18054 whole entry, looked up): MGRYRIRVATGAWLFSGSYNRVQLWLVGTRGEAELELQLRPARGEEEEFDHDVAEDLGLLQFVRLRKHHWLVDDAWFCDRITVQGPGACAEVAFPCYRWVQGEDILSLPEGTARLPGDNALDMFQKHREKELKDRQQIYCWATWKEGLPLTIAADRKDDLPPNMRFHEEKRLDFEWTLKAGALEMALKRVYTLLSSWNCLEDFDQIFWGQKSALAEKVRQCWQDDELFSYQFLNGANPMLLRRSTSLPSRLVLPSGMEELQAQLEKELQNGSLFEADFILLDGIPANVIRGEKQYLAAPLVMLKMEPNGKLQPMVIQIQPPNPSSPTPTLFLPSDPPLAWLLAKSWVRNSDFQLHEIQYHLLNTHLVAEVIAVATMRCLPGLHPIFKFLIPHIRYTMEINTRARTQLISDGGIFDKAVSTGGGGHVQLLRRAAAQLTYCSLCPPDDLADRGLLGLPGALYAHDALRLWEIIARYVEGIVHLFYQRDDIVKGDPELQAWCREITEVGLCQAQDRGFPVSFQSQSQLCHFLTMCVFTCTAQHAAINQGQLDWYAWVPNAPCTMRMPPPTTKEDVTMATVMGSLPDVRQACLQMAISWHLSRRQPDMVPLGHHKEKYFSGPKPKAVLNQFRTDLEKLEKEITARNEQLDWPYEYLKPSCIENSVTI
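Hydroperoxide output read as Fe(III)-xylenol orange absorbance, 573-to-405 nm ratio, after 30 min reaction with 40 uM arachidonic acid. Enzyme: 150 nM purified human 12hLO, 15 min compound preincubation; 25 mM Hepes pH 7.0, room temperature.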
ALDH1A1 inh: qHTS Assay for Inhibitors of Aldehyde Dehydrogenase 1 (ALDH1A1) | Aldehyde dehydrogenase 1A1 (Homo sapiens), P00352 | Purified ALDH1A1, NADH fluorescence, propionaldehyde substrate | Potency, µM (titrated, usually from 75.3 µM), for inactives: top-dose activity, negative = inhibition, most hits filed as inhibitors | actives 7.3% (n = 220,000);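 also: potency is read from the fitted curve at half-maximal effect; plate controls were no enzyme wells and a reference inhibitor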
Starred values were filed as active, the others as inactive; [ ] = dose if it differs, or a comment. Unless noted, calls follow the shape of the dose curve; as a rule, active = well fitted inhibition curve with a large enough effect (not every such curve was filed as active); inconclusive = small, poorly fitted or top-dose-only effect, or another doubt; inactive = no such curve, though single readings can be large or run the other way. Unless noted, % is scaled to controls: 0 for no effect and ±100 for the full control effect.

Screening COc1ccc(C2C(C(=O)N3CCOCC3)CCC(=O)N2c2ccc(OC)cc2)cc1 (centres undefined) returned PNC assembly inh inconclusive, HPGD block -11%, Lamin A splicing 6%, ALOX12 inhib 2% and ALDH1A1 inh 14µM*.
Screening Cc1nn(-c2ccccc2)c(C)c1/C=N/NC(=O)c1cc(C(C)(C)C)[nH]n1 returned PNC assembly inh -83*, HPGD block -27%, Lamin A splicing -13%, ALOX12 inhib -2% and ALDH1A1 inh inconclusive.
For Cc1ccn2c(/C=N/OCc3ccc(F)cc3)c(-c3ccc(Cl)cc3)nc2c1 the results were PNC assembly inh -19, Lamin A splicing 5%, ALOX12 inhib -3% and ALDH1A1 inh 22µM*.
Screening COc1ccc2c3c(ccc2c1)N[C@H](C(=O)O)CC3 returned HPGD block inconclusive, ALOX12 inhib 4%[11.4 µM] and ALDH1A1 inh inconclusive.
`O=C(NCc1cccc(F)c1)C1CCN(c2nn3cc(-c4ccc(F)cc4)nc3s2)CC1` gave Lamin A splicing 6%[46 µM].
`CC(C)COc1ccc(C(=O)CCN2CCCCC2)cc1` gave PNC assembly inh -20, HPGD block -17%, Lamin A splicing inconclusive, ALOX12 inhib -12% and ALDH1A1 inh 0.1µM*.
For Cc1cccc(N/N=C/c2ccccc2O)c1 the results were PNC assembly inh 12, HPGD block inconclusive, Lamin A splicing -8%, ALOX12 inhib -28% and ALDH1A1 inh 25µM*.
CCN(CC)CCCNC(=O)CN1C(=O)CSc2ccc(S(=O)(=O)N3CCOCC3)cc21 was read as PNC assembly inh -113*, HPGD block -1%, Lamin A splicing -7%, ALOX12 inhib 1% and ALDH1A1 inh 10%.
CCN1CCN(Cc2c(O)ccc3cc(-c4ccc(OC)cc4)c(=O)oc23)CC1 was read as Lamin A splicing 3%[46 µM].
CCCCC(=O)NC1(C(F)(F)F)NC(=O)N(Cc2ccccc2)C1=O (centres undefined) was read as Lamin A splicing -18%[9.22 µM] and ALDH1A1 inh 0%.
`Cc1noc(C)c1COC(=O)c1cccc(S(=O)(=O)N2CCCCCC2)c1` gave PNC assembly inh inconclusive, HPGD block -2%, Lamin A splicing inconclusive, ALOX12 inhib -5% and ALDH1A1 inh inconclusive.
CC1CCN(C(=O)Cn2cc(C(=O)C3CC3)c3ccccc32)CC1 was read as PNC assembly inh -103*, HPGD block -2%, Lamin A splicing 5%, ALOX12 inhib 2% and ALDH1A1 inh -5%.
Cc1ccnc(NS(=O)(=O)c2ccc(N=CC3=C(O)CC(C)(C)CC3=O)cc2)n1 was read as PNC assembly inh inconclusive, HPGD block -23%, Lamin A splicing 8%, ALOX12 inhib 3% and ALDH1A1 inh inconclusive.
For CC(=O)Nc1c(C)nn(-c2ccccc2)c1N1CCC(C(=O)NCc2cccc(F)c2)CC1 the results were Lamin A splicing 1%[46 µM].
`Cc1[nH][nH]c(=O)c1C(c1c(C)[nH][nH]c1=O)c1cn(Cc2ccc(Cl)c(Cl)c2)c2ccccc12` gave PNC assembly inh -2, HPGD block -4%, Lamin A splicing inconclusive, ALOX12 inhib -7% and ALDH1A1 inh 3.5µM*.
For CCc1nnc(NCC(=O)N2CCc3ccccc32)s1 the results were PNC assembly inh inconclusive, HPGD block -9%, Lamin A splicing 0%, ALOX12 inhib -12% and ALDH1A1 inh 25µM*.
For COc1ccc(C(C#N)N2N=C(c3ccccc3)CC2c2ccccc2)cc1OC (centres undefined) the results were PNC assembly inh 9, HPGD block -9%, Lamin A splicing -9%, ALOX12 inhib 4% and ALDH1A1 inh inconclusive.
`Cc1cc(=O)[nH]c(SCC(=O)C23CC4CC(CC(C4)C2)C3)c1C#N` gave PNC assembly inh 29, HPGD block -18%, Lamin A splicing inconclusive, ALOX12 inhib 3% and ALDH1A1 inh 3.2µM*.
`CCOC(=O)N1CCN(C(=O)c2noc(C(C)C)c2[N+](=O)[O-])CC1` gave PNC assembly inh 39, HPGD block 4%, Lamin A splicing inconclusive, ALOX12 inhib -2% and ALDH1A1 inh -11%.
For COc1ccc(OC)c(C(=O)CSc2nc3cccnc3n2C)c1 the results were PNC assembly inh 30, HPGD block -13%, Lamin A splicing -3%, ALOX12 inhib -5% and ALDH1A1 inh 22µM*.
`CC(C)CO/N=C1/[C@H]2O[C@@H]2[C@@H](O)[C@H]2[C@H]1CCn1c(=O)n(C)c(=O)n12` gave ALDH1A1 inh 0%[13.5 µM].
`CC(=O)[C@H]([C@@H](c1ccccc1)N1CCOCC1)N1CCOCC1` gave ALOX12 inhib 1%[11.4 µM].
`COc1ccc(C(=O)/C(=C/O)N=Nc2ccc(F)cc2)cc1` gave Lamin A splicing inconclusive and ALDH1A1 inh 4µM*.
For C=C(C)CN=C1SC(C(=O)Nc2sc3c(c2C(=O)OC)CCC3)C(N)=C1C(N)=O (centres undefined) the results were PNC assembly inh 26, HPGD block inconclusive, Lamin A splicing inconclusive, ALOX12 inhib -6% and ALDH1A1 inh 25µM*.
Screening Cc1oc(-c2cccc(Br)c2)nc1CN1CCC(C(=O)NCc2ccccc2)CC1 returned Lamin A splicing 18%[46 µM].
For N#Cc1c(Cl)nsc1NN the results were Lamin A splicing -12%[46 µM] and ALDH1A1 inh 22µM*.
Screening CS(=O)(=O)N1CCN(c2ccccc2NC(=O)Cc2ccccc2)CC1 returned PNC assembly inh -23, HPGD block -2%, Lamin A splicing -6%, ALOX12 inhib 3% and ALDH1A1 inh -14%.
Screening COC(=O)c1ccc(C(NC(=O)OCc2ccccc2)/C(=C/[C@@H](C)C(=O)Nc2ccc(OC)cc2)c2cccnc2)cc1 (some centres undefined) returned HPGD block -16%, ALOX12 inhib 1% and ALDH1A1 inh -3%.
For CCN(CC)C(=O)CSc1nc2cc3c(cc2c(=O)n1Cc1ccco1)OCO3 the results were Lamin A splicing 10%[9.22 µM] and ALDH1A1 inh 0.89µM*.
O=C(O)c1ccc2c(c1)C1C=CCC1C(c1cc3c(cc1Br)OCO3)N2 (centres undefined) was read as ALDH1A1 inh 6%.
CC(=O)NNC(=S)NC(=O)c1ccccc1 was read as Lamin A splicing 2%[46 µM] and ALDH1A1 inh 18µM*.
Screening COc1ccc(CNC(=O)C2=C(C)C(=O)OC23CCC(C)CC3)cc1 (centres undefined) returned PNC assembly inh -8, HPGD block -8%, Lamin A splicing 0%, ALOX12 inhib -6% and ALDH1A1 inh 5.6µM*.
O=C1C2C3C=CC(C4CC34)C2C(=O)N1/N=C/c1ccc(-c2ccc([N+](=O)[O-])cc2)o1 (centres undefined) was read as Lamin A splicing inconclusive and ALDH1A1 inh -2%.
